Source: the supplement of paper PMC4380459

Test system: tubulin (bovine brain)
Assay: tubulin polymerization end-point dOD, fold change relative to DMSO vehicle; higher = more polymerization (stabilization)
Settings: 50 µM; 60 min; 37 °C
Procedure, shortened: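 Plates were warmed to 37°C in a Tecan reader and read at 340 nm every minute for 1 hour. Beforehand, bovine brain tubulin (4 mg/ml in G-PEM buffer containing PIPES pH 6.9, MgCl2, EGTA and GTP) from the Cytoskeleton HTS-Tubulin polymerization kit was assembled on ice with compound at a final 50 μM in 0.5% DMSO in 384-well plates. Each value is the end-point change in optical density, expressed as percent fold change relative to DMSO vehicle, with runs scaled using the means and standard deviations of DMSO and reference-control wells.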

Structure (SMILES)	tubulin polymerization end-point dOD [%]
CS(=O)(=O)N1CCCc2cc(C(=O)Cn3cnc4scc(-c5ccc(F)cc5)c4c3=O)ccc21	-30.9
Cc1cc2cc(CN(CC3CCCO3)C(=S)Nc3ccccc3)c(=O)[nH]c2cc1C (centres undefined)	-20.3
N#Cc1ccc(Cc2cnc(NC(=O)c3ccc4ncsc4c3)s2)cc1	-40.1
COc1cc(C2NC(=O)c3ccccc3N2)cc2c1OCO2 (centres undefined)	-31.5
CCc1noc(CSc2ncnc3scc(-c4ccc(C)cc4)c23)n1	30.2
CCOC(=O)c1[nH]c(C)c(C(=O)c2cc(F)ccc2F)c1C	5.16
C/C(=N\Nc1cc(-c2ccccc2)nc(C)n1)c1ccc(C)cc1	-7.02
CN(C)c1ncc(C(=O)Nc2ccc(Oc3ccc4c(c3)OCO4)cc2)cn1	8.04
Cc1ccc(C(=O)Nc2ncc(Cc3ccccc3Br)s2)cn1	-35.9
Cc1ccc2cc(C)c3nn(CCNC(=O)c4ccncc4)c(=O)n3c2c1	-34.2
Nc1cccc2c1C(=O)c1cccc(NC(=O)c3ccccc3)c1C2=O	24.7
CSc1ncc(C(=O)Nc2ccc(Oc3ccc4c(c3)OCO4)cc2)cn1	-8.44
COc1ccc(/C=N/NC(=O)c2cccc(F)c2)cc1I	10.5
O=C(Nc1ncc(Cc2ccccc2Br)s1)c1cnccn1	6.47
CCc1cc2cc(OC)ccc2nc1SCC(=O)Nc1ccccc1Cl	-96.6
Cc1ccccc1NC(=O)CSc1nc2cc3c(cc2cc1C)CCC3	69.3
Cc1cccc(/C=N/N=C2\NC(=O)C(Cc3cccc(C)c3)S2)c1 (centres undefined)	9.8
CCc1cc2cc(OC)ccc2nc1SCC(=O)Nc1ccccc1C	104
COc1ccc(OC)c(NC(=O)CSc2nc3ccc(OC)cc3cc2C)c1	-30.7
COc1ccc(Br)cc1-c1nc(CN2C(=O)NC(C)(c3ccccc3)C2=O)cs1 (centres undefined)	88.8
CCC1c2ccsc2CC[NH+]1Cc1ccc(N2CCCC2=O)cc1 (centres undefined)	-43.7
O=C(Nc1ncc(Cc2ccc(Cl)cc2)s1)c1cnccn1	-97.6
Cc1ccc(/C=N/NC(=O)C2COc3ccccc3O2)s1 (centres undefined)	5.76
O=C(N/N=C/c1ccc2c3c(cccc13)CC2)C1COc2ccccc2O1 (centres undefined)	28.5
COc1ccc(Cl)cc1NC(=O)C1CCCN1C(=O)Nc1ccccc1OC (centres undefined)	-2.01
c1ccc(CCc2nc3c4ccccc4ncn3n2)cc1	-31.9
Cc1cnc(C(=O)Nc2ncc(Cc3cccc(C)c3Cl)s2)cn1	-85.7
Cc1cc2cc3c(cc2nc1SCC(=O)Nc1ccccc1C(F)(F)F)OCO3	-12.8
COc1cc(C(=O)Nc2ccc3c(c2)Nc2ccccc2CC3)cc(OC)c1OC	-20.1
